High-throughput results as filed in PubChem BioAssay.
Shown are actives, neighbours in structure and some others; about 1.5% of the full set was active somewhere.
Nrf2 activator = Nrf2 pathway activation | 410,000 tested, 0.31% active | AID 624171 | AREc32 ARE-luciferase reporter (MCF7-derived line), luminescence, 24 h | Potency, µM (top dose mostly 46.1 µM), hits mostly activators; note: nearly all actives have a fitted effect of over 65% in size
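Quantitative high-throughput format: AREc32 reporter cells, 1000 per well, received compound by pin transfer and were incubated 24 hr at 37 deg C, 5% CO2, before Steady-Glo luminescence detection.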
12-LOX inh = inhibitors of human 12S-lipoxygenase ALOX12 | 580,000 tested, 1.1% active | Potency, µM (series often up to 108 µM), hits mostly inhibitors | AID 1671190 | purified 12hLO, xylenol orange hydroperoxide absorbance
Target sequence (P18054 whole entry, looked up): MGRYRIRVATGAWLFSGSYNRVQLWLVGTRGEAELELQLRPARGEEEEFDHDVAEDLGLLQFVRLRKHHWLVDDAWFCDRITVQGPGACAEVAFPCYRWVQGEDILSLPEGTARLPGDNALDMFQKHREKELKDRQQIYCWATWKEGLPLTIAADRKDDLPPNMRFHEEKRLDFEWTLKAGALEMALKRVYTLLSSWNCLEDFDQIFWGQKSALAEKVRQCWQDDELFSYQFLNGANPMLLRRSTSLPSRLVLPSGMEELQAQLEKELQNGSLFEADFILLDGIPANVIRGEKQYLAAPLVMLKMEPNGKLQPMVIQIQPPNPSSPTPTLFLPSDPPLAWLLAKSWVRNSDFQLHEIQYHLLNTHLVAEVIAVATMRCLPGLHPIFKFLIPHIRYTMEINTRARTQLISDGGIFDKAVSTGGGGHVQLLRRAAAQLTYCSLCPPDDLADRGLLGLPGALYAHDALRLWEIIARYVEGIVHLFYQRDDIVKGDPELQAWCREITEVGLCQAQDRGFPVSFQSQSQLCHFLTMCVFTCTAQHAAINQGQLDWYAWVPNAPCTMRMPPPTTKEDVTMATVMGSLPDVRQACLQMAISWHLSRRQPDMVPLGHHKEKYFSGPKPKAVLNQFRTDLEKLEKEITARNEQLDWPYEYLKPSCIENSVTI
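Purified human 12hLO (150 nM final) in 25 mM Hepes, 0.01% Triton X-100, pH 7.0 was preincubated 15 min at room temperature with compound. Then 40 uM arachidonic acid was added, 30 min. Hydroperoxide was read by Fe-XO absorbance ratio 573/405 nm.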
IL2 activator = IL-2 activation | 360,000 tested, 0.065% active | activation, % (series mostly up to about 46 µM) | IL-2 activation reporter assay, cell-based qHTS; stimulated with anti-CD3/CD4/CD28 beads; in transgenic mouse T cells; in the data active = activation above about 50%; inconclusive = mostly about 30% to 49%
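Unstimulated transgenic mouse T cells preincubated 60 min with compound, then stimulated with anti-CD3/anti-CD4-coated beads plus anti-CD28 for 18 h at 37 degrees C. IL-2 response read as EGFP and DsRed fluorescence by plate cytometry.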
Integrin act MD = activates integrin-mediated alleviation for muscular dystrophy. alpha7betagal myoblasts, beta-gal FDG fluorescence, 48 h. Potency, µM (titrated, usually from 38.3 µM), actives largely listed as activators. 350,000 tested, 0.064% active; note: nearly all actives have a fitted effect of over 60% in size
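alpha7betagal+/- myoblasts (passage 13, 250/well) treated 48 h at 37C with compounds at 1:260 dilution of DMSO stock. Lysed, then beta-galactosidase activity read as FDG fluorescence (ex 480/em 540) after 30 min, with pre-read for autofluorescence.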
uPA generation = inhibitors of cell surface uPA generation. cell surface uPA generation assay, qHTS. Potency, µM (top dose mostly 38.3 µM), usual class: inhibitors. 330,000 tested, 0.31% active. AID 540303; active = well fitted inhibition curve with a large enough effect; inconclusive = small, poorly fitted or top-dose-only effect; inactive = no such curve, though single readings can be large or run the other way; tested in mouse RAW 264.7 cells; note: nearly all actives have a fitted effect of over 55% in size
A number is an active result; n = inactive; u = inconclusive; x = no result given; ! = not active in a repeat; [ ] = dose if it differs, or a comment. Unless noted, calls come from the whole dose curve; as a rule, active = well fitted curve in the direction sought with a large enough effect; inconclusive = small, poorly fitted or top-dose-only effect, or another doubt; inactive = no such curve, though single readings can be large; an effect the other way counts as inactive or inconclusive.

SMILES	Nrf2 activator	12-LOX inh	IL2 activator	Integrin act MD	uPA generation
O=C1c2cc(N3CCOCC3)nc(-c3ccc(F)cc3)c2CN1CC1CC1	x	32µM	x	x	x
Nc1nccc(/C=C/c2c(Cl)cccc2Cl)n1	11.2µM	n	n	n	n
Cc1ccc(NC(=O)C2CCCCC2C(=O)O)cc1C (configuration not stated)	n	n	n	11.2µM	n
CCN(CC(=O)Nc1c(F)cccc1F)C(=O)CCc1nc2sc3c(c2c(=O)[nH]1)CCCC3	n	14µM	n	n	n
Cc1cc(C2=NNC(=NC3CC3)SC2)c(C)n1-c1ccccc1F	n	u	n	n	1.58µM
COc1ccccc1CNC(=O)c1ccccc1	x	n	x	x	x
Cc1ccc(Nc2ncnc(-n3cccc3)n2)cc1Cl	u	n	n	n	n
Cc1ccc(Cc2c(-c3ccc(F)cc3)nc3cc(C)ccn23)cc1	n	20µM	n	n	x
Cc1cccc(NC(=S)NC(=O)c2ccc(-c3ccccc3)cc2)n1	n	35.5µM	n	u	n
COc1ccccc1NCC(=O)c1ccc(Cl)cc1	n	u	n	n	n
CC(=O)c1sc(Nc2ccccn2)nc1C	11.2µM	n	n	n	n
CC1CCN(C(=O)c2cc3c(ccc4ccccc43)o2)CC1	n	45µM	n	u	n
Cc1ccc2[nH]cc(C(C(=O)O)N3CCCN(c4ccc(C(F)(F)F)cn4)CC3)c2c1 (configuration not stated)	x	n	x	x	x
COc1ccc(OC)c(NS(=O)(=O)c2cccc3cccnc23)c1	n	u	n	n	n
CCn1c(SCc2nc3ccccc3s2)nnc1-c1cccs1	14µM	n	n	n	x
Cc1ccc(C2=NC3(CCN(C(=O)COc4cccc(C)c4)CC3)ON2)cc1	x	89µM	x	x	x
Cc1cc2c(Nc3ccccc3O)ncnc2s1	11.2µM	u	n	n	x
c1ccc(CNc2c(-c3cccc(SC4CCCCC4)c3)nc3ccccn23)cc1	n	14µM	n	n	u
CCSc1ccccc1C(=O)Nc1nc2cc(OC)c(OC)cc2c(=O)[nH]1	x	n	x	x	x
CCS(=O)(=O)N1C[C@@H]2CN(c3nccc(NC)n3)C[C@]2(C(=O)O)C1	x	n	x	x	x
CNC(=O)[C@@H]1CN(C(=O)C2CC=CC2)C[C@H]1CO	x	n	x	x	x
Cc1ccc(/C(O)=C2\C(=O)C(=O)N(c3nc4ccccc4s3)C2c2ccc(O)cc2)cc1 (configuration not stated)	x	17.8µM	x	x	x
C/C(CC(=O)Nc1cc(Cl)ccc1Cl)=N\NC(N)=S	n	u	n	n	n
CS(=O)(=O)c1sc(C#N)c2c1C(=O)CC(c1ccccc1)C2 (configuration not stated)	n	n	n	u	8.91µM
O=C(COc1ccc(F)cc1)Nc1ccc(-c2nc3ccccc3o2)cc1	x	n	x	x	x
SMILES	Nrf2 activator	12-LOX inh	IL2 activator	Integrin act MD	uPA generation
O=C(c1ccc(-n2ccnc2)cc1)N1CCC(c2[nH]ncc2-c2ccccc2)CC1	x	n	x	x	x
N=C1/C(=C/c2ccc(-c3cccc(C(=O)O)c3)o2)C(=O)N=C2SC(CC(=O)N3CCOCC3)=NN12	n	n	n	n	n
CCC(C)(C)NC(=O)c1ccc(Sc2nncn2C)c([N+](=O)[O-])c1	n	n	n	n	n
O=C(NC(=S)Nc1ccccc1Br)c1ccco1	14µM	u	n	n	n
CCOC(=O)C(=NC1CCS(=O)(=O)C1)NNc1cc(Cl)ccc1Cl (configuration not stated)	n	u	n	n	n
COc1ccc2c(C(F)(F)F)cc(=S)[nH]c2c1	x	35.5µM	x	x	x
O=C(NCc1cccc(Cl)c1)c1ccc(-n2ccnc2)c2ccoc12	n[9.22 µM]	40µM	n	x	x
CC(=O)Oc1c(Br)cc(N(C(C)=O)S(=O)(=O)c2ccccc2)c2ccccc12	n	13µM	n	n	u
COc1ccc(CNC(=O)c2ccc(CN3C(=O)NC4(CCOCC4)C3=O)cc2)cc1	x	n	x	x	x
CCN(CC)C(=O)c1c(NC(=O)c2ccccc2)sc(C)c1C	n	n	n	n	n
CCCSc1nnc2n(C)c(=O)c3c(n12)-c1ccccc1CC31CCCCC1	x	n	x	x	x
CC(C)CN(Cc1cc2ccccc2[nH]c1=O)C(=O)c1ccco1	x	n	x	x	x
O=C(O)CN1C(=O)/C(=C\c2cc(Br)ccc2OCc2ccc(F)cc2)SC1=S	n	2.5µM	n	n	n
CCOC(=O)N/N=C\c1ccc(-c2cc(Cl)ccc2Cl)o1	n	n	n	u	n
O=C(Nc1nccs1)c1cc(-c2ccccc2)nc2ccccc12	n	n	n	n	n
COCCOc1ccc2c(n1)CCN(C(=O)c1ccco1)C2	x	n	x	x	x
COc1ccc(/C=N/NC(=S)NCCc2ccccc2)cc1	n	u	n	n	n
Cc1cccc(/C=C/C(=O)c2cc(Br)ccc(=O)c2O)c1	22.4µM	u	n	n	n
CN(C)c1ccc(/C=C/c2nc3ccccc3c(=O)[nH]2)cc1	n	n	61	n	n
COC(=O)c1ccc2nc(-c3cccc(Cl)c3)c(Cc3cccc(Cl)c3)n2c1	n	u	n	x	x
CC(Sc1nc2cc(S(=O)(=O)N(C)C)ccc2o1)C(=O)NC1CC1 (configuration not stated)	x	n	x	x	x
O=C(CSc1nnc2ccc3ccccc3n12)c1ccc(F)cc1	13µM	n	x	x	x
CCOc1nc(-c2ccccc2)ccc1-c1noc(-c2cccs2)n1	u	n	n	n	x
CC1(C)C(=O)N(CCOc2ccccc2)[C@H]2CN(Cc3c[nH]c4ccccc34)C[C@H]2[S+]1(=O)[O-]	x	n	x	x	x
CN[C@@H](CC(C)C)C(=O)N[C@H]1CCN2C(=O)c3cc(-c4ccc(OC)cc4OC)ccc3NC(=O)[C@@H]2C1	x	n	x	x	x
SMILES	Nrf2 activator	12-LOX inh	IL2 activator	Integrin act MD	uPA generation
COc1ccccc1-c1cc(-c2ccc(=O)[nH]c2)c2cncn2c1	x	22µM	x	x	x
CC1=NOC(=O)/C1=C/c1ccc(O)cc1	n	16µM	n	n	n
NC(=S)NN=C1CCCCCCCCCC1	n	44.7µM	n	n	n
CCS[C@H]1CCN2C(=O)c3cc(-c4ccc(F)cc4F)ccc3NC(=O)[C@H]12	x	45µM	x	x	x
CC1(COc2ccccc2)COc2ccc(C(=O)NCCOc3ccccc3)cc2N1 (configuration not stated)	x	n	x	x	x
CCOC(=O)C(=NC1CCS(=O)(=O)C1)NNc1ccccc1Cl (configuration not stated)	n	13µM	n	n	n
Cc1[nH]c2ccc(C(=O)OC(C)C(=O)N3CCOCC3)cc2c1C (configuration not stated)	x	n	x	x	x
